PMC4336329 (PLoS ONE, 2015)
Screen size: about 310,000 compounds; about 14,000 (4.5%) showed an effect of 50% or more. Effects have a minus sign here. The list comes from a sample in which strong results are over-represented; it also holds similar structures and randomly drawn compounds.

The compounds below were run against human ether-à-go-go-related gene (hERG) potassium channel (human, UniProt Q12809) (assay: primary screen, population patch clamp on CHO cells stably expressing hERG; higher = less effect of the substance).
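Note: peak tail current of the secondary pulse compared with the same well before compound.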

Sequence of human ether-à-go-go-related gene (hERG) potassium channel (Q12809 whole entry, looked up): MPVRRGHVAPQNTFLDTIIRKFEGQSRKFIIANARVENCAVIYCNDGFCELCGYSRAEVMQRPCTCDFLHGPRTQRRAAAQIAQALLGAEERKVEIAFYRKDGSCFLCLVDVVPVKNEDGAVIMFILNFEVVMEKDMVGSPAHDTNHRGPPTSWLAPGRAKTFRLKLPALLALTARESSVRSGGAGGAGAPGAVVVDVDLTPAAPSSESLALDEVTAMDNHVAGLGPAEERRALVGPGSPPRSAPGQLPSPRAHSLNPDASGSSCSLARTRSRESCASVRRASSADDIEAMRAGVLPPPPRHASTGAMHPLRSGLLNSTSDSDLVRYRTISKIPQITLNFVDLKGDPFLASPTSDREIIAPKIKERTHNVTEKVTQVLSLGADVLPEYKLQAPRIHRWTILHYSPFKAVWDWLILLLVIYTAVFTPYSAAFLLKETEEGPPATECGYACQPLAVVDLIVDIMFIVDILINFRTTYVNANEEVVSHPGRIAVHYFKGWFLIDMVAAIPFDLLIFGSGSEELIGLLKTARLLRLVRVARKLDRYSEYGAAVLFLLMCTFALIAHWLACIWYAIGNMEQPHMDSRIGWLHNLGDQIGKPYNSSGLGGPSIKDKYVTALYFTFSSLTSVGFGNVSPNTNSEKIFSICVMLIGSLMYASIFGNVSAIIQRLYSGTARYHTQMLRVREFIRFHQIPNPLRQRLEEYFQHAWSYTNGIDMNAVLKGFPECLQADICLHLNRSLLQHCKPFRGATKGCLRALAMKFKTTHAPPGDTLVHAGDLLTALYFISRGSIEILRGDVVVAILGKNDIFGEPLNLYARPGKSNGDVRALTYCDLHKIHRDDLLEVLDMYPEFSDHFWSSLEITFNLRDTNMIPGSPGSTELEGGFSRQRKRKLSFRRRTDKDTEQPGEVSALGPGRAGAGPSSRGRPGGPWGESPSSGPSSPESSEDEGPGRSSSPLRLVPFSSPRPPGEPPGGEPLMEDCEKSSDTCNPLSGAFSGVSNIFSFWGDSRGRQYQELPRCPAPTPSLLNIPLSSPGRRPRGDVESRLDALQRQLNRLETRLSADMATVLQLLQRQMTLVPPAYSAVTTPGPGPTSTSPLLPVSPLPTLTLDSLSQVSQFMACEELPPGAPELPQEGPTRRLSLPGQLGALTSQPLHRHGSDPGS

| SMILES | hERG current change (%, negative = inhibition) at 10uM [%] |
| --- | --- |
| CCOC(=O)N1CCN(C(=O)/C(=C\c2ccc(SC)cc2)NC(=O)c2ccccc2)CC1 | -78.5 |
| CCC(C)NC(=O)C1CCCN(C(=O)NC2CCCCC2)C1 (stereo not shown) | 13.8 |
| CCN(CC(=O)NCc1ccc(Cl)cc1)C(=O)CSc1ccccc1F | -19.3 |
| CCOP(=O)(OCC)C(O)c1ccc(OC)c(OC)c1 (stereo not shown) | 15.6 |
| O=C(c1ccc(-c2ccccc2)cc1)N1CCN(c2ncccn2)CC1 | -5.92 |
| CC(NC(=O)c1c(F)cccc1Cl)c1ccc(-n2ccnc2)cc1 (stereo not shown) | -27 |
| CC(=O)c1ccc(N2CCN(C(=O)C3(S(=O)(=O)c4ccc(Cl)cc4)CC3)CC2)cc1 | -51.8 |
| Cc1cc(Cl)ccc1OCC(O)CNCCc1ccc(S(N)(=O)=O)cc1 (stereo not shown) | -67.6 |
| CN1CCCN(C(=O)/C=C/c2ccc(Cl)cc2Cl)CC1.Cl | -67 |
| O=C(C1=C[C@H](c2ccc(Br)cc2)C[C@H](OCCCCO)O1)N1CCN(Cc2ccccc2)CC1 | -80.8 |
| CCOc1ccc(CNC2CCCc3ccccc32)cc1.O=C(O)C(=O)O (stereo not shown) | -68.1 |
| O=C(COc1ccccc1)NCC(=O)N/N=C/c1ccc(Br)cc1 | -14.6 |
| CC(=O)n1cc([C@@H]2C=C(C(=O)N3CCN(C)CC3)O[C@H](OCc3ccc(CO)cc3)C2)c2ccccc21 | -41.7 |
| Cc1c(C(=O)NCC2CCCO2)sc2nc(-c3ccc(F)cc3)cn12 (stereo not shown) | -29.7 |
| COCCn1c(SCC(=O)Nc2cc(OC)ccc2OC)nc2c(c1=O)SC(C)C2 (stereo not shown) | -18.5 |
| O=[N+]([O-])c1ccc(N2CCN(c3ccccc3O)CC2)cc1 | -0.173 |
| CCOC(=O)N1CCN(Cc2nc(N)nc(Nc3ccc(OCC)cc3)n2)CC1 | -67.6 |
| COc1cc2c(c(OC)c1OC)-c1c(cc3c(c1OC)OCO3)C[C@H](C)[C@@](C)(O)C2 | 28.4 |
| Cc1ccc(C(=O)NC(C)c2ccccc2)cc1Br (stereo not shown) | -11.8 |
| Cc1nonc1OCCNc1ccc([N+](=O)[O-])cc1[N+](=O)[O-] | -54.7 |
| O=C(CCN1C(=O)c2ccccc2C1=O)NCc1ccc(Cl)cc1 | -16.9 |
| CCOc1ccccc1N(C)C(=O)CCS(=O)(=O)c1ccc2c(c1)NC(=O)CO2 | 5.58 |
| Cc1nnc(Nc2ccc(Cl)cc2)n(N)c1=O | 8.16 |

| SMILES | hERG current change (%, negative = inhibition) at 10uM [%] |
| --- | --- |
| NNC(=O)c1nc[nH]c1C(=O)Nc1ccccc1 | 24.1 |
| COCCCNCCCCOc1c(Cl)cc(C)cc1Br.O=C(O)C(=O)O | -49.2 |
| CC(C)CNC(=O)CCc1nc(-c2ccccc2)no1 | 10.4 |
| COc1cc(OC)c(N(C)C(=O)c2cc3c(s2)-c2ccccc2S(=O)(=O)C3)cc1Cl | -13.2 |
| CCOC(=O)CSc1ccc(C(=O)Nc2ccc(Cl)cc2)cn1 | 21.8 |
| C/C(=C\C(=O)c1cccnc1)Nc1ccc(C)c(C)c1 | -20 |
| CCN(CC)CCN(C(=O)c1ccc(S(=O)(=O)N(C)C2CCCCC2)cc1)c1nc2c(C)cccc2s1.Cl | -13.9 |
| O=C(N/N=C/c1ccc(-c2ccccc2[N+](=O)[O-])o1)c1cncc(Br)c1 | -6.97 |
| C/C(=N/NC(=O)c1ccncc1)c1ccc(NC(=O)c2ccccc2)cc1 | 7.92 |
| CC1=C(C(=O)N2CCCC(N3CCN(c4cccc(C(F)(F)F)c4)CC3)C2)OCCO1 (stereo not shown) | -17.9 |
| CC(=O)c1ccc(N2CCN(C(=O)Cc3ccccc3)CC2)c(F)c1 | -9.6 |
| Nc1nc(N)nc(-c2cc(O)ccc2O)n1 | 10.3 |
| O=C1COc2ccc(S(=O)(=O)Nc3ccc4c(c3)OCO4)cc2N1 | 19.4 |
| Cc1ccccc1NC(=S)Nc1ccc(Br)cc1 | -6.93 |
| Cc1sc2nc(SC3CCOC3=O)n(Cc3ccccc3)c(=O)c2c1C (stereo not shown) | -9.22 |
| O=C(c1ccc(Cl)s1)N1CCCC1 | -0.0803 |
| COc1ccc(CNc2ccc3c(c2)ncn3C)cc1OC | 15.8 |
| COc1cc2c(cc1OC)[C@@]13CCN4CC5=CCO[C@H]6CC(=O)N2[C@H]1[C@H]6[C@H]5C[C@H]43 | -8.03 |
| O=C(CSc1nnc(-c2cccnc2)n1-c1ccc(F)cc1)NCc1ccc2c(c1)OCO2 | -72.5 |
| O=C(CN(C(=O)CNC(=O)c1ccco1)c1ccc(Cl)c(Cl)c1)NC1CCCCC1 | -27.2 |
| CCCCN=Cc1sc2ccc(OCC)cc2c1O | 3.66 |
| C=CCN(CC=C)S(=O)(=O)c1ccc(NC(=S)NC(=O)/C=C/c2ccc(C)cc2)cc1 | 6.12 |
| Cc1ccsc1/C=C1\C(=O)NC(=S)N(C)C1=O | 15.3 |
